Growth data for eight molecules are collected here from PubChem BioAssay (NCI).

Compounds without any hit were thinned out: in the full panel of roughly 83,000, 20% have a hit.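 Single-concentration screen, 48 h exposure, 96-well plates. Endpoint: percent growth. Below 10 = active.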 A number with no mark means an inactive call. The source made the active and inactive calls.

What all share (experiment): NCI-60 one-dose screen, 48 h (100 = growth as untreated, 0 = no growth, -100 = all killed)
Assay [1] concerns HCT-15 colon. Conditions: 10 µM unless noted.
Assay [2] deals with HT29 colon. The following applies: 10 µM unless noted.
Assay [3] has as its system SNB-75 CNS. Conditions: 10 µM unless noted.
The subject of assay [4] is SNB-19 CNS. Conditions: 10 µM unless noted.
In assay [5] the test system is U251 CNS. Conditions: 10 µM unless noted.
Assay [6] deals with PC-3 prostate. The following applies: 10 µM unless noted.
Assay [7] deals with SK-MEL-5 melanoma. Conditions: 10 µM unless noted.
Assay [8] concerns UACC-62 melanoma. Conditions: 10 µM unless noted.
For assay [9], the system named is LOX IMVI melanoma. Conditions: 10 µM unless noted.
In assay [10] the test system is SK-MEL-28 melanoma. Conditions: 10 µM unless noted.
The test system of assay [11] is SK-MEL-2 melanoma. The following applies: 10 µM unless noted.
For assay [12], the system named is UO-31 renal. The following applies: 10 µM unless noted.
Assay [13] concerns TK-10 renal. The following applies: 10 µM unless noted.
In assay [14] the test system is ACHN renal. The following applies: 10 µM unless noted.
Assay [15] concerns CAKI-1 renal. Conditions: 10 µM unless noted.
For assay [16], the system named is A498 renal. The following applies: 10 µM unless noted.
The subject of assay [17] is CCRF-CEM leukemia. Conditions: 10 µM.
Assay [18] deals with MOLT-4 leukemia. The following applies: 10 µM unless noted.
For assay [19], the system named is SN12C renal. Conditions: 10 µM unless noted.
In assay [20] the test system is EKVX NSCLC. Conditions: 10 µM.

As for `O=CN/N=C/c1ccc(Cl)c([N+](=O)[O-])c1`, the growth in [1] was 47.3%; in assay [2], 6.89% (active); in [3], 62.2%; in assay [4], 32.5%; in assay [5], 11.9%; in assay [6] it was 1.87% (active). Also, the growth was 14.2% in assay [7]; 18% in assay [8]; 17% in assay [9]; 43% in [10]; 41.1% in [11]; 80.1% in assay [12]. The growth in assay [13] is 8.5% (active); in [14], 44.2%; in assay [15], 41.1%; in assay [16] it was 56%; in assay [17], 15.3%; in assay [18], 20.6%.

On to `CCCCCCCCC1OC1CCCCCCCC(=O)O` (stereo unspecified), for which the growth in [1] was 96.6%; in [2] it was 118%; in assay [3] it was 92.9%; in assay [4] it was 101%; in assay [5] it was 91.3%; in [6] it was 89.9%. Besides, the growth was 98% in [7]; 88.5% in [8]; 109% in assay [9]; 110% in assay [10]; 103% in assay [11]; 94.5% in [19]. Moreover, the growth in [13] was 104%; in assay [14], 103%; in assay [15] it was 100%; in assay [16], 102%; in assay [17], 93%; in assay [18], 104%.

For the molecule `O=C(c1ccccc1)c1ccccc1-c1ccccc1`, the growth was 17.8% in assay [1]; -25.8% (active) in assay [2]; 3.14% (active) in assay [3]; 34.7% in assay [4]; 25.4% in assay [5]; 41.4% in assay [6]. Moreover, the growth in assay [7] was 25%; in assay [8], 34.5%; in [9] it was 31.6%; in [10], 50.1%; in assay [20], 58.8%; in [19] it was 31.3%. The growth in assay [12] was 44.5%; in [13] it was 8.04% (active); in assay [14], 33.7%; in assay [15], 17.4%; in [16], 43.1%; in [17], 11%. Besides, the growth in [18] was 30.4%.

For the molecule `N#Cc1c2cccnc2c2nnc3cc(Cl)c(Cl)cc3n12`, the growth in assay [1] is 1.83% (active); in [2], -50.6% (active); in assay [3], -6.13% (active); in assay [4], 63.1%; in assay [5] it was 26.2%; in assay [6], 18.4%. In addition, the growth in assay [7] was 86.1%; in assay [8], 52.5%; in [9], 21.9%; in [10], 17.6%; in assay [20], 80.8%; in [19] it was 75%. Further, the growth in assay [13] is -31.8% (active); in [14], 10.2%; in assay [15], -3.12% (active); in assay [16], 80.9%; in assay [17], 29.1%; in assay [18] it was 7.72% (active).

On to `O=C1Nc2c(c(=O)n(-c3ccccc3)c3ccccc23)C(c2ccc(Cl)cc2)N1` (stereo unspecified), for which the growth in assay [1] was 90.4%; in assay [2], 106%; in assay [3], 80.7%; in assay [4], 60.4%; in assay [5], 85.9%; in assay [6] it was 105%. Besides, the growth in assay [7] was 80.4%; in assay [8] it was 62.8%; in assay [9], 36.4%; in assay [10] it was 90.9%; in assay [20], 86.8%; in assay [19] it was 76.3%. For the same molecule, the growth in assay [12] was 80.5%; in [13], 54.8%; in assay [14], 102%; in assay [15] it was 101%; in [16], 98.1%; in assay [17], 79.5%. Also, the growth in [18] was 81.9%.

Take `COc1cc(-c2nn(-c3ccc(NC(=O)Nc4ccc(Cl)c(Cl)c4)cc3)cc2-c2ccncc2)ccc1Cl`: the growth in [1] was 28.9%; in assay [2], 18.1%; in assay [3], 25%; in assay [4], 36.9%; in [5] it was 24.3%; in assay [6], 16.9%. Further, the growth in assay [7] was 48%; in assay [8], 32.8%; in [9], 20.1%; in [10] it was 41.5%; in assay [20], 33.6%; in assay [19], 43.4%. The growth is 33.4% in assay [12]; -12.6% (active) in assay [13]; 20.9% in assay [14]; 30.2% in assay [15]; 38.7% in assay [16]; 11.7% in [17]. The growth in assay [18] is 9.31% (active).

As to `CC(=O)NCCN`, the growth was 94% in assay [1]; 101% in [2]; 89.7% in assay [3]; 98.8% in [4]; 97.3% in assay [5]; 92.3% in assay [6]. In addition, the growth was 108% in [7]; 102% in assay [8]; 93.3% in assay [9]; 108% in assay [10]; 115% in assay [11]; 104% in assay [19]. The growth is 109% in assay [13]; 97.2% in [14]; 84.7% in assay [15]; 97.9% in assay [16]; 102% in [18].

Consider `C/C=C/C/C=C/[C@H](C)C[C@H](O)[C@@H]1C[C@@H]2O[C@H]2/C=C/[C@H](O)[C@@H](O)/C=C/C[C@H](C)CC(=O)O1`, for which the growth is 66.1% in assay [1]; 68.4% in assay [2]; 90.9% in [3]; 97.4% in assay [4]; 87.4% in assay [5]; 115% in assay [6]. Besides, the growth in assay [7] was 72.9%; in [8] it was 71.3%; in [9], 88.3%; in assay [10], 101%; in assay [20], 121%; in assay [19], 79.1%. Besides, the growth in assay [12] was 56.9%; in [13] it was 42.8%; in assay [14], 77.5%; in [16], 115%; in [17] it was 51.3%; in [18] it was 81.5%.
